According to ChEMBL document CHEMBL3988442, “University of Dundee, Small-Polar-MMV Screening Library” (2021):
For some assays here: Potency and affinity values are given separately.

What was measured:
Set-up in all cases: scale not given: direction of the effect not stated beside the values
[1] = target: Protein translocase subunit SecA (Escherichia coli (strain K12)) (UniProt P10408); test: Assay to Identify E. coli SecA ATPase Inhibitors; assay type: functional; settings: 30 µM
[2] = target: T1, Ubiquitin-activating enzyme e1, putative (Leishmania donovani (strain BPK282A1)) (UniProt E9BSI1); test: Leishmania donovani Ubiquitin Activating Enzyme (LdE1); assay type: functional; settings: 30 µM
T1 sequence (whole entry): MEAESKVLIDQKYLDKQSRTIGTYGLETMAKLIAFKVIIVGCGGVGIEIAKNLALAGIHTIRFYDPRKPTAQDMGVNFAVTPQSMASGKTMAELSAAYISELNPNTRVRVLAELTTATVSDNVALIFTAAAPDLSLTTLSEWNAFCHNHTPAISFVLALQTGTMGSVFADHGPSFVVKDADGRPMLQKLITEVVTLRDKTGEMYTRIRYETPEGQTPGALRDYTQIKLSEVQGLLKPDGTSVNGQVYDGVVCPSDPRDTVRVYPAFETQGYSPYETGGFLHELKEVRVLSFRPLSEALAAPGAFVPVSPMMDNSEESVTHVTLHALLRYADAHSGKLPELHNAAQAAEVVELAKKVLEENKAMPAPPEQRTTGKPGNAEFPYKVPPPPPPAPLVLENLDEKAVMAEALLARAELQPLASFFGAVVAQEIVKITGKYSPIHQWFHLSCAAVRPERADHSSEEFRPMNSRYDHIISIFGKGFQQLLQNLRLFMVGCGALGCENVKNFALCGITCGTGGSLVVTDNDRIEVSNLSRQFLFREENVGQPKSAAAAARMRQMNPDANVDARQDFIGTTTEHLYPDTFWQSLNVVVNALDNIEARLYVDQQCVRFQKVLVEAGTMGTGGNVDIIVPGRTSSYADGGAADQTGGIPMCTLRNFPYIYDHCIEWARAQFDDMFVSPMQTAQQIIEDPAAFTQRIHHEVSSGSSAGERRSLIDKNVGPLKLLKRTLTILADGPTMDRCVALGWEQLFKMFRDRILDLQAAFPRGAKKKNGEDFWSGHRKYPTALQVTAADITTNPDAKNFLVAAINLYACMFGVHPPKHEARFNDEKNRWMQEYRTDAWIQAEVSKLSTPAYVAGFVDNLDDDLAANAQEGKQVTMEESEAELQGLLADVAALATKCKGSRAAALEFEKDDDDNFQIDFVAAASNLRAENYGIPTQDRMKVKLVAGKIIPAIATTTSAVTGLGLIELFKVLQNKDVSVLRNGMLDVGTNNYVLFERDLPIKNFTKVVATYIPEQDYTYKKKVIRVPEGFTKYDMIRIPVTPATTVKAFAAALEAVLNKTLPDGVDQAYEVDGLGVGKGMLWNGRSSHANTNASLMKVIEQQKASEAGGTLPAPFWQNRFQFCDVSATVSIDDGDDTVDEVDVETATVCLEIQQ

[3] = target: AMP-activated protein kinase, AMPK (Homo sapiens) (UniProt P54646+O43741+P54619+Q9UGJ0+Q9Y478+Q13131+Q9UGI9); test: AMP-dependent Kinase enzyme assay. An in vitro enzyme assay that detects ADP turnover that is directly proportional to AMPK activity. This uses naive AMPK that is activated during the assay with MK-8722; assay type: functional; settings: 30 µM
[4] = target: Sialic acid-binding Ig-like lectin 9 (Homo sapiens) (UniProt Q9Y336); test: Hs-Siglec9 ALPHAscreen SOP 20170721; settings: 10 µM
Trypanosoma cruzi = test: Trypanosoma cruzi phosphomannomutase and mannose-1-phosphate guanylyltransferase assay; assay type: functional; settings: 10 µM
[5] = target: T2, Arginase-2, mitochondrial (Homo sapiens) (UniProt P78540); test: in vitro enzyme assay to detect the production of urea directly proportional to the activity of Arginase II; assay type: functional; settings: 33.3 µM; note: in the data most compounds retested in dose-response had high values
T2 sequence (whole entry): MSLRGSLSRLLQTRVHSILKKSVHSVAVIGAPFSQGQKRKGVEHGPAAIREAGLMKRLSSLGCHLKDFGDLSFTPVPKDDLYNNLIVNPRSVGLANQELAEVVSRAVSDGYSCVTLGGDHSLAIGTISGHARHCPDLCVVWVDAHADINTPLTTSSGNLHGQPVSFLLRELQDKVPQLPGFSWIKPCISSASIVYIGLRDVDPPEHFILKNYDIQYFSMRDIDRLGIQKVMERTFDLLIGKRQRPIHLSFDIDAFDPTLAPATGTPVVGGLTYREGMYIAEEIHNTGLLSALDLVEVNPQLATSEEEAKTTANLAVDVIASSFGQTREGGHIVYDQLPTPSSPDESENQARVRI

[6] = target: T3, Proteasome subunit beta (Trypanosoma cruzi) (UniProt O96673); test: Trypanosoma cruzi proteasome chymotrypsin-like activity (TcProtChymo) assay.; note: in the data most compounds retested in dose-response had high values; assay type: functional; settings: 9.37 µM
T3 sequence (whole entry): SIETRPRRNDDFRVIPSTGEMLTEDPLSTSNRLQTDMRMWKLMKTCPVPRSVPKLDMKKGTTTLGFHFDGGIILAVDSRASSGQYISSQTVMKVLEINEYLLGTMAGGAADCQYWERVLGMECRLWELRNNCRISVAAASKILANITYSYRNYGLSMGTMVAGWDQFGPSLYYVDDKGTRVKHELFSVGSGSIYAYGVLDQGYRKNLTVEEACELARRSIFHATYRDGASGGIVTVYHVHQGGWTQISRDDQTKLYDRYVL

Homo sapiens = species: Homo sapiens; test: To identify inhibition of the IFN signalling (Jak-Stat) pathway via expression of an eGFP reporter gene under the control of an IFN-stimulated response element (ISRE) containing MxA promoter.; assay type: functional; settings: 30 µM
[7] = target: T4, Tyrosyl-tRNA synthetase, putative (Trypanosoma cruzi (strain CL Brener)) (UniProt Q4DSP6); test: Trypanosoma cruzi tyrosyl tRNA synthetase (TcYRS) _High Tyrosine SOP; assay type: functional; settings: 30 µM; note: in the data most compounds retested in dose-response had high values
T4 sequence (whole entry): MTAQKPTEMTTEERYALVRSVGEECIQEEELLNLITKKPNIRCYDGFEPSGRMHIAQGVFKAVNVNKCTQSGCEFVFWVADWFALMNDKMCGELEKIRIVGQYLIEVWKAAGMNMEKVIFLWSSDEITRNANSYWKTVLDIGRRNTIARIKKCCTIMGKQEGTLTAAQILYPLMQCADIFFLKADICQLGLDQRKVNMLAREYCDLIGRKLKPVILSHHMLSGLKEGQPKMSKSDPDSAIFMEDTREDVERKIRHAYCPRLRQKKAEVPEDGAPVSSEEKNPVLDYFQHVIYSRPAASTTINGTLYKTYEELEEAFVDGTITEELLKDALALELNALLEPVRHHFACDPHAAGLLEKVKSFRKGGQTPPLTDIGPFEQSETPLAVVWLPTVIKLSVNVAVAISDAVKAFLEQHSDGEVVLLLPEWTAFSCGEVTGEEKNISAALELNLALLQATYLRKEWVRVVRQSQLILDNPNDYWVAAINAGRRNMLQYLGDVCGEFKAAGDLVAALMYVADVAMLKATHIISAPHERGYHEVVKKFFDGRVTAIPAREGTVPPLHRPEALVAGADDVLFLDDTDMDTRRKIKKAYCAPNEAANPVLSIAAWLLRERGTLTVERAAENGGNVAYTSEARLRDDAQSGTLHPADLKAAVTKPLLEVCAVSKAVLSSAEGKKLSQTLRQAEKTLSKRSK

[8] = target: T4, Tyrosyl-tRNA synthetase, putative (Trypanosoma cruzi (strain CL Brener)); test: Trypanosoma cruzi tyrosyl tRNA synthetase (TcYRS) SOP; assay type: functional; settings: 30 µM
[9] = target: Chromo domain-containing protein 1 (Saccharomyces cerevisiae (strain ATCC 204508 / S288c) (Baker's yeast)) (UniProt P32657); test: ScCHD-1 Enzyme Inhibition Assay; assay type: functional; settings: 30 µM; note: in the data most compounds retested in dose-response had high values
Chain of Chromo domain-containing protein 1 (Saccharomyces cerevisiae (strain ATCC 204508 / S288c) (Baker's yeast)) (P32657 whole entry, the tested form may be a part): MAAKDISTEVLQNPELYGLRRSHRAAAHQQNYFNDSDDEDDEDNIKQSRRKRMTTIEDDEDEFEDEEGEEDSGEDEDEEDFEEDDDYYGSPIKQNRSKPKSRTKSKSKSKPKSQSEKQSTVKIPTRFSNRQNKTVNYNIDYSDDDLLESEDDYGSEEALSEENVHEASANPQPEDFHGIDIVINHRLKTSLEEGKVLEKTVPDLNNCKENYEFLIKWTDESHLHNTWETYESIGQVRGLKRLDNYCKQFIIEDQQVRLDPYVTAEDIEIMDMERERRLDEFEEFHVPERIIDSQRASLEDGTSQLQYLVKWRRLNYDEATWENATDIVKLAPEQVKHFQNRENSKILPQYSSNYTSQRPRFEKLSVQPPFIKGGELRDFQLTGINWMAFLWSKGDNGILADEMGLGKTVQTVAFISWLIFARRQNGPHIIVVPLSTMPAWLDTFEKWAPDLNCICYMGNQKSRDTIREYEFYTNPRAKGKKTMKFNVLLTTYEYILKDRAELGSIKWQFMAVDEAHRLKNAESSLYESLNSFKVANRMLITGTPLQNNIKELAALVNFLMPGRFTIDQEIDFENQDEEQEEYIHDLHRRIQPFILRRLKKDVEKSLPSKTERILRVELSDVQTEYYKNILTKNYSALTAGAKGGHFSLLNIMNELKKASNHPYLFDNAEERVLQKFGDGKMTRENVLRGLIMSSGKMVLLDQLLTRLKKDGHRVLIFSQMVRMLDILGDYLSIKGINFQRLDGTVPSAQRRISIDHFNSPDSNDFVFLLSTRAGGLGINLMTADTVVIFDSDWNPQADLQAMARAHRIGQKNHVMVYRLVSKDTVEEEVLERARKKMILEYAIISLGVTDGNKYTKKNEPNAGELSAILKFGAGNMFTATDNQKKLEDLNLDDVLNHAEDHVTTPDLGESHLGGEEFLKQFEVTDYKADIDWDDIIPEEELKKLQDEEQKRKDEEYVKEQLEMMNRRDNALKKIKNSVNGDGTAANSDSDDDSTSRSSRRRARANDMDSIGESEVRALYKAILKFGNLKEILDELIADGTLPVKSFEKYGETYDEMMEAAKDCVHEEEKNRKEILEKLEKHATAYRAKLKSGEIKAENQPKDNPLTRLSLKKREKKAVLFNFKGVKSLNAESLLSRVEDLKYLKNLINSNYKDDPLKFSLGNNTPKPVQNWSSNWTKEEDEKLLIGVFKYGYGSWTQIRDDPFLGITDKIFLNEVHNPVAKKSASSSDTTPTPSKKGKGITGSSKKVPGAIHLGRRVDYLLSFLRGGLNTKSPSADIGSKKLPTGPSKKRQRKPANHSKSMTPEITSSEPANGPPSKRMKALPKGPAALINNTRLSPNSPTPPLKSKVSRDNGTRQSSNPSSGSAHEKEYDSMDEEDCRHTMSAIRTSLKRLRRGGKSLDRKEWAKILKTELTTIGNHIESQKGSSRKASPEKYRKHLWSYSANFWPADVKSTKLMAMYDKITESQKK

Chain of Protein translocase subunit SecA (Escherichia coli (strain K12)) (P10408 whole entry): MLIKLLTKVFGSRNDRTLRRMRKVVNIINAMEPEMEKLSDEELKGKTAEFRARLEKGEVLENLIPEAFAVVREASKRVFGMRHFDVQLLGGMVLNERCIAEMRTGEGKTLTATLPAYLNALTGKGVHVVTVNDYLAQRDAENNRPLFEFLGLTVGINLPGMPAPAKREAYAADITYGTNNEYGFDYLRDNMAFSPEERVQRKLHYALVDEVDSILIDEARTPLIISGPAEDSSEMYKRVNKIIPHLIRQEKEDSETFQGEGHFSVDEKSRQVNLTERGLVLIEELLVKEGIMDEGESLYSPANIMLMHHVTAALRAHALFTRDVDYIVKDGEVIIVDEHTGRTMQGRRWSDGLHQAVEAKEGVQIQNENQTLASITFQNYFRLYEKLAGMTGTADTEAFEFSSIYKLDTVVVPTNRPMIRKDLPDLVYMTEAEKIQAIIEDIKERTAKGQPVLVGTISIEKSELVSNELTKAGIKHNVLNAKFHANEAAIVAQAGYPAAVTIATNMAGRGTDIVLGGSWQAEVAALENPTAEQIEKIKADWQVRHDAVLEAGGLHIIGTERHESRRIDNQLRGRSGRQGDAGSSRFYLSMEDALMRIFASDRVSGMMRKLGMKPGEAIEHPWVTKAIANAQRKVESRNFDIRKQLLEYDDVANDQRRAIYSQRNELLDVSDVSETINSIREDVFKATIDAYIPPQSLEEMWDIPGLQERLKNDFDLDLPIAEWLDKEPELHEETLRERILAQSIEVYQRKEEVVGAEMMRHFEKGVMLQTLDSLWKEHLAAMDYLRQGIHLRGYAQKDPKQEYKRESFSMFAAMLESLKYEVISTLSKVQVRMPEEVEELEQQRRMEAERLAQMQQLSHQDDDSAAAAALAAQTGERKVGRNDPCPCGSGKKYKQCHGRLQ
Chain of Sialic acid-binding Ig-like lectin 9 (Homo sapiens) (Q9Y336 whole entry): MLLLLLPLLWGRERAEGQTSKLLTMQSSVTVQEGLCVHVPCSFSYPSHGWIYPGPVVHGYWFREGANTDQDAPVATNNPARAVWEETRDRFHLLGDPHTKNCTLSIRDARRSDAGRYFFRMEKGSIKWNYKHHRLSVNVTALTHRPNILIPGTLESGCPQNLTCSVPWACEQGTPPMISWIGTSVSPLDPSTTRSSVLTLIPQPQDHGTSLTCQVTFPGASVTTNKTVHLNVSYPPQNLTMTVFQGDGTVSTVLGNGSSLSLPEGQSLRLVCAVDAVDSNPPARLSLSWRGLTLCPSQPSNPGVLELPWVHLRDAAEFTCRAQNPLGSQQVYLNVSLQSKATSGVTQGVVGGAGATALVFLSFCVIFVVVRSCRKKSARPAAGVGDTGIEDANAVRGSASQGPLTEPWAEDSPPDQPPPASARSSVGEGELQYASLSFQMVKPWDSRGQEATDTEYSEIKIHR

| Structure (SMILES) | Percent Effect [1] [%] | Percent Effect [2] [%] | Percent Effect [3] [%] | Percent Effect [4] [%] | Percent Effect (Trypanosoma cruzi) [%] | Percent Effect [5] [%] | Percent Effect [6] [%] | Percent Effect (Homo sapiens) [%] | Percent Effect [7] [%] | Percent Effect [8] [%] | Percent Effect [9] [%] |
| --- | --- | --- | --- | --- | --- | --- | --- | --- | --- | --- | --- |
| COc1cc(CNCc2c(C)nn(C)c2N(C)C)ccc1C | -4.67 | -5.41 | -13.7 | 2.96 | 1.98 | -6.41 | 3.06 | -2.21 | 5.42 | 1.24 | 0.104 |
| O=C(c1cn(-c2cc(N3CCSCC3)ncn2)cn1)N1CCSCC1 | -2.69 | 8.22 | -3.54 | -3.87 | 6.27 | -1.82 | 24 | -3.38 | 7.53 | 15 | -3.99 |
| Cc1nc(C2(O)CCCNCC2)sc1CCOc1ccc(Cl)cc1 (configuration not stated) | -4.62 | 6.76 | 17.1 | 1.33 | -3.56 | -2.09 | 6.4 | 33.8 | 4.3 | 11.7 | -12.8 |
| COc1ccc(C)cc1CSCCn1nc2ccccn2c1=O | -4.01 | 20.8 | -1.24 | -10.9 | 4.6 | -1.47 | 12.7 | 11.9 | 3.81 | 21.2 | -22.4 |
| CCc1n[nH]c(C2CN(C(=O)CCc3cccs3)CCO2)n1 (configuration not stated) | -5.44 | 11.4 | -4.01 | -7.1 | 1.74 | 0.645 | 8.23 | 1.68 | 4.17 | 12.7 | -38.8 |
| Cc1ccc2c(c1)c(CNC(=O)C1CCN(C(C)C)CC1)nn2C | 2.34 | 5.41 | -3.84 | -0.447 | -0.579 | -2.38 | 12.9 | -16.3 | 4.76 | 14.6 | -3.28 |
| Cn1ccc(C(=O)N2CCN(c3cc(C#N)ccn3)CC2)cc1=O | -6.91 | 13.5 | -11.9 | 26.1 | 4.06 | -5.61 | 7.21 | 6.78 | 5.42 | 13.6 | -17.3 |
| Cc1nn(CC(=O)N2CCN(c3ccccc3F)CC2)c(C)c1Cl | 0.317 | 15.6 | 4.64 | 2.9 | 1.87 | -24.8 | 25.5 | 9.79 | 4.3 | 23.5 | 1.69 |
| CCCN1CC(C(=O)Nc2ccccn2)CC1=O (configuration not stated) | 0.0255 | 0 | -0.466 | 5.93 | 4.83 | 12.4 | 9.31 | 15.4 | 2.65 | 7.32 | -4.7 |
| CCS(=O)(=O)CC(=O)NC(c1ccc(F)cc1)C1CCCC1 (configuration not stated) | -5.43 | 0 | 132 | 2.49 | -4.58 | -2.37 | 17 | 6.16 | 3.19 | 5.2 | -4.36 |
| Cc1ccoc1C(=O)N1CC[C@H]2O[C@@H](C)C[C@H]2C1 | -5.4 | 21.3 | -6.43 | 2.33 | 5.6 | -45.3 | 9.06 | 2.95 | 8.33 | 22.5 | -8.54 |
| Cc1cnn(CCNCc2csc(-c3ccc(F)cc3)n2)c1 | -3.56 | -15.8 | 4.58 | 5.27 | 3.19 | 0.383 | 1 | 1.14 | 1.47 | 0 | 5.05 |
| Cc1cc(CN2Cc3ccccc3CC2c2nnc(C)o2)on1 (configuration not stated) | -3.58 | 2.6 | 6.16 | 3.48 | 2.25 | 4.84 | 0.728 | -4.28 | 6.67 | 9.41 | -13.4 |
| Cc1ccc(N2CC[C@H]3C[C@@H](C(=O)N4CCOCC4)O[C@H]3C2)nn1 | -2.71 | 13.5 | -1.79 | -1.51 | -0.293 | -0.319 | 11.6 | -4.87 | 10.8 | 15.4 | -1.79 |
| Cc1ncc(CNC(=O)N(C)C2CCN(c3ccccc3)C2=O)s1 (configuration not stated) | -4.68 | 5.26 | 1.78 | -2.39 | -4.51 | 3.45 | 4.51 | 15.1 | 2.45 | 0 | -3.16 |
| COc1cccc(CN(C)C(=O)CN2CCN(c3nccn3C)CC2)c1 | -1.77 | 8 | -12.7 | 7.67 | 3.99 | 14.1 | 20.6 | 1.29 | 10.4 | 21 | -3.45 |
| CCc1nc(CCNC(=O)NC2CC2)sc1C | -5.62 | 0 | -1.43 | -3.96 | 0 | 1.67 | 9.89 | 5.25 | 6.93 | -1.22 | -6.36 |
| COc1ccc(CNC(=O)NCC2CCOC2)c(C(F)(F)F)c1 (configuration not stated) | -7.19 | 1.39 | -0.168 | 4.9 | -4.37 | -0.442 | 9.3 | 16.2 | 5.26 | 2.56 | -0.725 |
| NC(=O)c1ccc(CN2CCCC(N3CCCC3)C2)cc1 (configuration not stated) | -3.01 | 18.9 | -3.31 | -0.296 | 2.54 | 5 | 23.8 | -1.33 | 7.92 | 15.8 | -6.1 |
| Cc1cc(C)n(CC(=O)N2CCC(c3nc(C)no3)CC2)n1 | -2.79 | 9.72 | 3.9 | -0.831 | 2.43 | 3.09 | 9.3 | -22.2 | 3.16 | 5.13 | -4.51 |
| CCc1ncncc1C(=O)N1CCCN(Cc2ccc(C)cc2)CC1 | -6.16 | 2.63 | 1.25 | -3.26 | -6.44 | -0.36 | 0.592 | 6.25 | -2.46 | -13.6 | 6.06 |
| COc1cccc(-c2noc(-c3ccc(NCC4CC4)nc3)n2)c1OC | -6.26 | 0 | -3.38 | 6.76 | 8.47 | 2.08 | 11 | 31.3 | 4.92 | 13.6 | -1.62 |
